# Data taken from PubChem BioAssay AID1159580 (chemical genetic matrix, 2015).
# Screen size: about 5,500 compounds; about 2,000 (36%) were called active. Not shown: some 18% with an inconclusive outcome. The list shows a part of the results. Unmarked numbers belong to inactive results. No stated cut-off is given here; in the data, active means normalized growth mostly below about 0.91 (no sharp cut-off); inconclusive means no clear call, values can overlap the other calls; inactive means mostly above about 0.92.
# Assay: chemical genetic growth profiling, strain panel (AID 1159580);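 further: tested at 20 µM; growth read once vehicle control cultures reached saturation at 30 °C; 1 = growth at the plate median or of vehicle wells; lower values mean less growth of the strain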
# Conditions: growth OD
# [1] = S. cerevisiae deletion strains, locus YAL013W, strain DEP1, hits give low values
# [2] = S. cerevisiae deletion strains, locus YBR229C, strain ROT2, hits give low values
# [3] = S. cerevisiae deletion strains, locus YDL101C, strain DUN1, hits give low values
# [4] = S. cerevisiae deletion strains, locus YDR150W, strain NUM1, hits give low values
# [5] = S. cerevisiae deletion strains, locus YEL061C, strain CIN8, hits give low values
# [6] = S. cerevisiae deletion strains, locus YGR078C, strain PAC10, hits give low values
# [7] = S. cerevisiae deletion strains, locus YHR030C, strain SLT2, hits give low values
# [8] = S. cerevisiae deletion strains, locus YHR087W, strain rtc3, hits give low values
# [9] = S. cerevisiae deletion strains, locus YJL187C, strain SWE1, hits give low values
# [10] = S. cerevisiae deletion strains, locus YJR043C, strain POL32, hits give low values
# [11] = S. cerevisiae deletion strains, locus YJR075W, strain HOC1, hits give low values
# [12] = S. cerevisiae deletion strains, locus YLR039C, strain RIC1, hits give low values
# [13] = S. cerevisiae deletion strains, locus YLR058C, strain SHM2 (second series), hits give low values
# [14] = S. cerevisiae deletion strains, locus YLR085C, strain ARP6, hits give low values
# [15] = S. cerevisiae deletion strains, locus YLR262C, strain YPT6, hits give low values
# [16] = S. cerevisiae deletion strains, locus YML094W, strain GIM5, hits give low values
# [17] = S. cerevisiae deletion strains, locus YMR219W, strain ESC1, hits give low values
# [18] = S. cerevisiae deletion strains, locus YMR263W, strain SAP30, hits give low values
# [19] = S. cerevisiae deletion strains, locus YNL128W, strain TEP1, hits give low values
# [20] = S. cerevisiae deletion strains, locus YNL153C, strain GIM3, hits give low values
# [21] = S. cerevisiae deletion strains, locus YNL298W, strain CLA4 (second series), hits give low values
# [22] = S. cerevisiae deletion strains, locus YNL322C, strain KRE1, hits give low values
# [23] = S. cerevisiae deletion strains, locus YNR030W, strain Alg12, hits give low values
# [24] = S. cerevisiae deletion strains, locus YOL006C, strain TOP1, hits give low values
# [25] = S. cerevisiae deletion strains, locus YPL055C, strain LGE1, hits give low values
# [26] = S. cerevisiae deletion strains, locus YPL241C, strain CIN2, hits give low values
# [27] = S. cerevisiae deletion strains, locus YPR135W, strain CTF4, hits give low values
# [28] = S. cerevisiae strains, strain wild type, hits give low values
# [29] = S. cerevisiae deletion strains, locus YDL134C, strain PPH21, hits give low values
# [30] = S. cerevisiae deletion strains, locus YKL190W, strain CNB1, hits give low values
# [31] = S. cerevisiae deletion strains, locus YCL061C, strain MRC1, hits give low values
smiles,measurement,setting,value
COC(=O)c1cn(Cc2ccc(C(F)(F)F)cc2)cc(F)c1=O,normalized growth,[1],1.02
same,normalized growth,[2],0.996
same,normalized growth,[3],0.996
same,normalized growth,[4],0.923
same,normalized growth,[5],0.998
same,normalized growth,[6],1
same,normalized growth,[7],1.08
same,normalized growth,[8],1
same,normalized growth,[9],1.04
same,normalized growth,[10],0.99
same,normalized growth,[11],1
same,normalized growth,[12],1.02
same,normalized growth,[13],0.996
same,normalized growth,[14],1.09
same,normalized growth,[15],1.04
same,normalized growth,[16],1.03
same,normalized growth,[17],1
same,normalized growth,[18],0.931
same,normalized growth,[19],1.01
same,normalized growth,[20],0.988
same,normalized growth,[21],1.02
same,normalized growth,[22],1.01
same,normalized growth,[23],1.02
same,normalized growth,[24],1.04
same,normalized growth,[25],0.921
same,normalized growth,[26],1.01
same,normalized growth,[27],1.05
same,normalized growth,[28],1.02
Cc1onc(-c2c(Cl)cccc2Cl)c1C(=O)N1CCN(c2ncccc2C(F)(F)F)CC1,normalized growth,[1],1.01
same,normalized growth,[2],1
same,normalized growth,[3],1.03
same,normalized growth,[29],0.988
same,normalized growth,[4],0.997
same,normalized growth,[5],1.03
same,normalized growth,[6],1
same,normalized growth,[7],0.908
same,normalized growth,[8],1
same,normalized growth,[9],0.992
same,normalized growth,[10],0.966
same,normalized growth,[11],0.999
same,normalized growth,[30],1
same,normalized growth,[12],0.99
same,normalized growth,[13],0.983
same,normalized growth,[14],0.921
same,normalized growth,[15],0.964
same,normalized growth,[16],1.11
same,normalized growth,[17],0.991
same,normalized growth,[18],0.977
same,normalized growth,[19],1
same,normalized growth,[20],1
same,normalized growth,[21],0.997
same,normalized growth,[22],0.994
same,normalized growth,[23],0.966
same,normalized growth,[24],0.934
same,normalized growth,[25],1.06
same,normalized growth,[26],0.99
same,normalized growth,[27],1.08
same,normalized growth,[28],0.972
CC(C)(C)C(=O)N1CCN(c2ncccc2C(F)(F)F)CC1,normalized growth,[1],0.988
same,normalized growth,[2],0.983
same,normalized growth,[31],0.998
same,normalized growth,[3],0.977
same,normalized growth,[29],0.967
same,normalized growth,[4],0.983
same,normalized growth,[5],0.96
same,normalized growth,[6],0.979
same,normalized growth,[7],0.853
same,normalized growth,[8],0.973
same,normalized growth,[10],0.997
same,normalized growth,[11],0.983
same,normalized growth,[12],0.914
same,normalized growth,[13],0.989
same,normalized growth,[14],0.941
same,normalized growth,[15],0.865
same,normalized growth,[16],0.939
same,normalized growth,[17],0.99
same,normalized growth,[18],1.02
same,normalized growth,[20],0.992
same,normalized growth,[21],0.966
same,normalized growth,[22],0.974
same,normalized growth,[23],0.963
same,normalized growth,[24],0.871
same,normalized growth,[25],0.959
same,normalized growth,[26],0.999
same,normalized growth,[27],0.787
N/C(=N/OS(=O)(=O)c1ccc(Cl)cc1)c1ccc(C(F)(F)F)cc1,normalized growth,[1],0.957
same,normalized growth,[2],0.978
same,normalized growth,[31],0.946
same,normalized growth,[3],0.958
same,normalized growth,[29],0.978
same,normalized growth,[4],0.96
same,normalized growth,[5],0.997
same,normalized growth,[6],0.971
same,normalized growth,[7],0.915
same,normalized growth,[8],1.01
same,normalized growth,[10],0.97
same,normalized growth,[11],0.955
same,normalized growth,[30],0.981
same,normalized growth,[12],0.969
same,normalized growth,[13],0.976
same,normalized growth,[14],0.968
same,normalized growth,[15],0.999
same,normalized growth,[16],0.985
same,normalized growth,[17],0.99
same,normalized growth,[18],0.991
same,normalized growth,[20],0.976
same,normalized growth,[21],0.943
same,normalized growth,[22],0.967
same,normalized growth,[23],0.971
same,normalized growth,[24],0.897
same,normalized growth,[25],1.02
same,normalized growth,[26],0.965
same,normalized growth,[27],0.847
same,normalized growth,[28],0.973
Cc1ccc(C(=O)O/N=C(/N)CSc2ncccc2C(F)(F)F)cc1,normalized growth,"S. cerevisiae deletion strains, locus YAR019C, strain CDC15, hits give low values",1
same,normalized growth,"S. cerevisiae deletion strains, locus YBL105C, strain PKC1, hits give low values",1.01
same,normalized growth,"S. cerevisiae deletion strains, locus YBR135W, strain CKS1, hits give low values",1
same,normalized growth,"S. cerevisiae deletion strains, locus YBR136W, strain MEC1, hits give low values",1.01
same,normalized growth,"S. cerevisiae deletion strains, locus YBR160W, strain CDC28, hits give low values",1
same,normalized growth,"S. cerevisiae deletion strains, locus YDL017W, strain CDC7, hits give low values",1.01
same,normalized growth,"S. cerevisiae deletion strains, locus YDL028C, strain MPS1, hits give low values",0.989
same,normalized growth,[3],1
same,normalized growth,"S. cerevisiae deletion strains, locus YDL108W, strain KIN28, hits give low values",1
same,normalized growth,"S. cerevisiae deletion strains, locus YDL132W, strain cdc53, hits give low values",1.01
same,normalized growth,"S. cerevisiae deletion strains, locus YDL214C, strain PRR2, hits give low values",0.991
same,normalized growth,"S. cerevisiae deletion strains, locus YDR052C, strain DBF4, hits give low values",1.01
same,normalized growth,"S. cerevisiae deletion strains, locus YDR054C, strain cdc34, hits give low values",1.01
same,normalized growth,"S. cerevisiae deletion strains, locus YDR226W, strain ADK1, hits give low values",1.02
same,normalized growth,"S. cerevisiae deletion strains, locus YDR477W, strain SNF1, hits give low values",0.994
same,normalized growth,"S. cerevisiae deletion strains, locus YER123W, strain YCK3, hits give low values",0.995
same,normalized growth,"S. cerevisiae deletion strains, locus YER133W, strain GLC7, hits give low values",0.976
same,normalized growth,"S. cerevisiae deletion strains, locus YFL009W, strain cdc4, hits give low values",0.994
same,normalized growth,"S. cerevisiae deletion strains, locus YFL029C, strain CAK1, hits give low values",1
same,normalized growth,"S. cerevisiae deletion strains, locus YFR003C, strain YPI1, hits give low values",1
same,normalized growth,"S. cerevisiae deletion strains, locus YFR019W, strain FAB1, hits give low values",0.955
same,normalized growth,"S. cerevisiae deletion strains, locus YFR028C, strain CDC14, hits give low values",1.01
same,normalized growth,"S. cerevisiae deletion strains, locus YGR040W, strain KSS1, hits give low values",0.998
same,normalized growth,"S. cerevisiae deletion strains, locus YGR052W, strain FMP48, hits give low values",1.02
same,normalized growth,"S. cerevisiae deletion strains, locus YGR092W, strain DBF2, hits give low values",1
same,normalized growth,[7],0.982
same,normalized growth,"S. cerevisiae deletion strains, locus YHR079C, strain IRE1, hits give low values",0.793
same,normalized growth,"S. cerevisiae deletion strains, locus YHR082C, strain KSP1, hits give low values",1.19
same,normalized growth,"S. cerevisiae deletion strains, locus YHR205W, strain SCH9, hits give low values",0.988
same,normalized growth,"S. cerevisiae deletion strains, locus YIL147C, strain SLN1, hits give low values",1.01
same,normalized growth,"S. cerevisiae deletion strains, locus YJL095W, strain BCK1, hits give low values",0.887
same,normalized growth,"S. cerevisiae deletion strains, locus YJL128C, strain PBS2, hits give low values",0.988
same,normalized growth,"S. cerevisiae deletion strains, locus YJL157C, strain FAR1, hits give low values",0.997
same,normalized growth,"S. cerevisiae deletion strains, locus YJR016C, strain ILV3, hits give low values",1.01
same,normalized growth,"S. cerevisiae deletion strains, locus YJR066W, strain TOR1 (second series), hits give low values",0.975
same,normalized growth,"S. cerevisiae deletion strains, locus YJR066W, strain TOR1, hits give low values",1.16
same,normalized growth,"S. cerevisiae deletion strains, locus YKL048C, strain ELM1, hits give low values",0.991
same,normalized growth,"S. cerevisiae deletion strains, locus YKL067W, strain YNK1, hits give low values",0.996
same,normalized growth,"S. cerevisiae deletion strains, locus YKL101W, strain HSL1, hits give low values",1
same,normalized growth,"S. cerevisiae deletion strains, locus YKL193C, strain SDS22, hits give low values",1.01
same,normalized growth,"S. cerevisiae deletion strains, locus YKL203C, strain TOR2, hits give low values",1.07
same,normalized growth,"S. cerevisiae deletion strains, locus YLR113W, strain HOG1, hits give low values",0.828 (active)
same,normalized growth,"S. cerevisiae deletion strains, locus YLR133W, strain CKI1, hits give low values",1
same,normalized growth,"S. cerevisiae deletion strains, locus YLR403W, strain SFP1, hits give low values",0.976
same,normalized growth,"S. cerevisiae deletion strains, locus YML070W, strain DAK1, hits give low values",0.988
same,normalized growth,"S. cerevisiae deletion strains, locus YMR001C, strain CDC5, hits give low values",1.01
same,normalized growth,"S. cerevisiae deletion strains, locus YMR205C, strain PFK2 (second series), hits give low values",0.993
same,normalized growth,"S. cerevisiae deletion strains, locus YMR277W, strain FCP1, hits give low values",1.01
same,normalized growth,"S. cerevisiae deletion strains, locus YNL006W, strain LST8, hits give low values",1.01
same,normalized growth,"S. cerevisiae deletion strains, locus YNL020C, strain ARK1, hits give low values",1
same,normalized growth,"S. cerevisiae deletion strains, locus YNL161W, strain CBK1, hits give low values",1.01
same,normalized growth,"S. cerevisiae deletion strains, locus YNL183C, strain NPR1, hits give low values",0.951
same,normalized growth,"S. cerevisiae deletion strains, locus YNL207W, strain RIO2, hits give low values",1.02
same,normalized growth,"S. cerevisiae deletion strains, locus YNL222W, strain SSU72, hits give low values",1
same,normalized growth,"S. cerevisiae deletion strains, locus YNL307C, strain MCK1 (second series), hits give low values",1.01
same,normalized growth,"S. cerevisiae deletion strains, locus YOL078W, strain AVO1, hits give low values",1
same,normalized growth,"S. cerevisiae deletion strains, locus YOL136C, strain PFK27, hits give low values",0.994
same,normalized growth,"S. cerevisiae deletion strains, locus YOR061W, strain CKA2, hits give low values",0.982
same,normalized growth,"S. cerevisiae deletion strains, locus YOR119C, strain RIO1, hits give low values",1.02
same,normalized growth,"S. cerevisiae deletion strains, locus YOR231W, strain MKK1, hits give low values",0.821
same,normalized growth,"S. cerevisiae deletion strains, locus YOR329C, strain SCD5, hits give low values",1.01
same,normalized growth,"S. cerevisiae deletion strains, locus YPL031C, strain PHO85, hits give low values",1
same,normalized growth,"S. cerevisiae deletion strains, locus YPL153C, strain RAD53, hits give low values",0.984
same,normalized growth,"S. cerevisiae deletion strains, locus YPL204W, strain HRR25, hits give low values",0.994
same,normalized growth,"S. cerevisiae deletion strains, locus YPL209C, strain IPL1, hits give low values",1.01
same,normalized growth,"S. cerevisiae deletion strains, locus YPL256C, strain CLN2, hits give low values",0.884
same,normalized growth,"S. cerevisiae deletion strains, locus YPR025C, strain CCL1, hits give low values",1
same,normalized growth,"S. cerevisiae deletion strains, locus YPR106W, strain ISR1, hits give low values",1.01
same,normalized growth,"S. cerevisiae deletion strains, locus YPR111W, strain DBF20, hits give low values",1
same,normalized growth,"S. cerevisiae deletion strains, strain NNK1, hits give low values",1.02
same,normalized growth,"S. cerevisiae deletion strains, strain TSCII, hits give low values",1.01
